Among all 310,000 compounds or so, about 14,000 (4.5%) showed an effect of 50% or more. Effects have a minus sign here. Shown is part of a subset that was picked to be rich in strong results.
biological target: human ether-à-go-go-related gene (hERG) potassium channel (human, UniProt Q12809); experiment: primary screen, population patch clamp on CHO cells stably expressing hERG; higher = less effect of the substance
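Also: peak tail current of the secondary pulse compared with the same well before compound.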

Chain of human ether-à-go-go-related gene (hERG) potassium channel (Q12809 whole entry, looked up): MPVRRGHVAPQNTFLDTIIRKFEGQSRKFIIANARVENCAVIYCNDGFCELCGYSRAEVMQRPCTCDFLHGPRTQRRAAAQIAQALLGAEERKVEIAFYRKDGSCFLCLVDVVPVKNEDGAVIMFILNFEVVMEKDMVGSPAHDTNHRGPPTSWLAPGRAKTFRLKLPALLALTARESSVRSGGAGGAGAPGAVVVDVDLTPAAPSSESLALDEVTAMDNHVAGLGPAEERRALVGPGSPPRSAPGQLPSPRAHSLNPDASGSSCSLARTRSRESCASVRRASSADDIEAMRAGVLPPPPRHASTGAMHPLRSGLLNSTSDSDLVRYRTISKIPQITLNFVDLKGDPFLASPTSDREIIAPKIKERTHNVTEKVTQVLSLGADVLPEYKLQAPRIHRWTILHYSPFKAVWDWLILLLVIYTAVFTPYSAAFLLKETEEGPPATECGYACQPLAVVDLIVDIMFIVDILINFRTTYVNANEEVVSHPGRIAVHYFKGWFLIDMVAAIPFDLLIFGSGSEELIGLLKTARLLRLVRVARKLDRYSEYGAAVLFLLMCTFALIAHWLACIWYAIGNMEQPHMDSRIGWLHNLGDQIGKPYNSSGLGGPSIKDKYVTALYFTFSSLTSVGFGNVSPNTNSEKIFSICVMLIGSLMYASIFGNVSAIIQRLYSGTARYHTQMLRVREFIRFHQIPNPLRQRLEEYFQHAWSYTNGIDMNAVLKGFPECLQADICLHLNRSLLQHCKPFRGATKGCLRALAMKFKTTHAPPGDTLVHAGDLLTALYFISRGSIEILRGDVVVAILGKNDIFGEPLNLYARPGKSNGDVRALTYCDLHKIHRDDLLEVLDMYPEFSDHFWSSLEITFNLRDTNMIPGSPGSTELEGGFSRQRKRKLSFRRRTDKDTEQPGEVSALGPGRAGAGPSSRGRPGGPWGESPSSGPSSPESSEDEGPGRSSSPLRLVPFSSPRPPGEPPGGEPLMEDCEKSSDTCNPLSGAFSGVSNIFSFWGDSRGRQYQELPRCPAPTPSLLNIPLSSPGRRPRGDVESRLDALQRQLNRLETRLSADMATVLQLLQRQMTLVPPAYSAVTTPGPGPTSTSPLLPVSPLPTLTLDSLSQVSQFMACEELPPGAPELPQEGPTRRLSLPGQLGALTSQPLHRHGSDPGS

Structure (SMILES)	hERG current change (%, negative = inhibition) at 10uM [%]
COCCSc1ccccc1C(=O)NCc1cccnc1	18.7
COc1ccc(Nc2ncccc2C(=O)Nc2ccccc2)cc1	-9.63
CC1CCCCN1CCNC(=O)C1CCCN(c2ncnc3c2nc2n3CCCCC2)C1 (centres unmarked)	-14.3
O=C(NCCc1ccc(Cl)cc1)/C(=C/c1cccnc1)NC(=O)c1ccccc1	-70.9
COc1cc(C(=O)OC2C[C@H]3CC[C@@H](C2)N3C)ccc1O (some centres unmarked)	-7
Cc1noc(C)c1S(=O)(=O)NCc1ccc(CN(C)C)cc1.Cl	6.09
CCCN(Cc1ccccc1)C(=S)Nc1ccc(OCC)cc1	-35.8
COc1ccc(CN2CCOCCOCCOCCOCCOCC2)cc1	-20.7
CC(C)Cn1c(=O)c2ccccc2n2c(CCC(=O)NC3CCN(Cc4ccccc4)CC3)nnc12	-39.4
Cc1ccc(S(=O)(=O)N2CCC(Oc3ccc(-n4cnnn4)cc3)CC2)cc1	0.934
Cc1nc2ccccc2c(=O)n1NC(=O)c1cncc(Br)c1	14.9
Cc1cc(=O)oc2cc(OCC(=O)Nc3ccc(CN4CCOCC4)cc3)ccc12	3.15
CN(Cc1ncc[nH]1)Cc1cn(-c2ccccc2)nc1-c1ccc2c(c1)OCO2	-60.1
Cl.Clc1cccc(CN2C3=NCCCN3c3ccccc32)c1	-75.4
COc1cc(/C=C/c2ccc3cccc(O)c3n2)ccc1O	-0.305
COc1ccc2oc(=O)c(-c3csc(Nc4cccc(O)c4)n3)cc2c1	25.8
CCN1CCN(Cc2ccc(NC(=O)c3cc(NC(=O)c4ccc5n[nH]nc5c4)cc(OC)c3)cc2C(F)(F)F)CC1	21.1
CC(=O)Nc1cccc(C(=O)Nc2ccccc2C(=O)O)c1	7.39
CC1CCCCC1NC(=O)CSc1nc2ccccc2c(=O)n1Cc1ccco1 (centres unmarked)	13
O=C(CNc1ccc2c(c1)OCO2)N/N=C\c1ccccc1Cl	3.98
COc1ccc(CNC(=O)C(C)N2CCN(S(=O)(=O)c3ccccc3F)CC2)cc1 (centres unmarked)	-15.9
Cc1ccccc1C1=NC(C(F)(F)F)(C(F)(F)F)c2c(n(-c3ccc(F)cc3)c(=O)[nH]c2=O)N1	12.5

Structure (SMILES)	hERG current change (%, negative = inhibition) at 10uM [%]
COc1ccc(/C=N/NC(=S)NCC2CCCO2)cc1 (centres unmarked)	6.97
Cc1cc(C(=O)N/N=C/c2cc([N+](=O)[O-])ccc2O)c2ccccc2n1	6.35
O=C(COC(=O)c1ccccc1)Nc1cccc(S(=O)(=O)N2CCOCC2)c1	-26.5
Cc1nc2ccc(S(=O)(=O)NCC(=O)NCc3ccc(Cl)cc3)cc2s1	17.4
CCCN1Cc2cccc(C(=O)NC(CC(=O)OCC)c3ccc(OCC)c(OC)c3)c2C1=O (centres unmarked)	-31.2
S=C1NC[C@H](CC2CCCCC2)N1CC1CCCCC1	-8.59
CS(=O)(=O)O.Cc1cccc2c1Sc1ccc(Cl)cc1CC2N1CCNCC1.O (centres unmarked)	5.75
O=C(COc1cccc(Cl)c1)Nc1ccc2c(c1)CCC2	-3.73
CCN(CC)S(=O)(=O)c1ccc2nc(CSc3nnnn3-c3ccc(O)cc3)[nH]c2c1	-53.9
COc1cc(N2C(=O)c3ccccc3C2=O)c(Cl)cc1C(=O)OCC(=O)N1CCOCC1	-9.43
CCOC(=O)C1(Cc2cccc(OC)c2)CCCN(Cc2cc(OC)c(O)c(OC)c2)C1 (centres unmarked)	-33.7
O=C(NCCc1nc2ccccc2[nH]1)/C(=C/c1ccc2c(c1)OCO2)NC(=O)c1ccccc1Cl	-80.6
CN1CCN(c2ccccc2NC(=O)COc2ccc(Br)cc2)CC1	-58
O=C(CCc1nnc2n(Cc3ccc(Cl)cc3)c(=O)c3ccccc3n12)NCCCN1CCOCC1	-59.9
CN(C)N1C(=O)CC(N2CCCCC2)C1=O (centres unmarked)	6.08
C=CCc1ccccc1OCC(O)CN1CCOCC1 (centres unmarked)	13.1
Br.CC(C)CC(N)C(=O)OCc1ccc([N+](=O)[O-])cc1 (centres unmarked)	7.33
O=C(CN1CCN(c2ccccn2)CC1)NCCc1ccccc1	-9.55
O=[N+]([O-])c1cccc(N/N=C/c2cccc(O)c2O)c1	16.7
COc1ccccc1N1CCN(C(=O)CCn2c(=O)[nH]c3ccsc3c2=O)CC1	8.71
CCN1CCCC1CN(Cc1cc2ccc(C)cc2[nH]c1=O)C(=S)Nc1ccc(F)cc1 (centres unmarked)	-78.5
CN1CCN(Cc2nc(Cc3cccc(F)c3)no2)CC1c1ccccc1 (centres unmarked)	-18.2

Structure (SMILES)	hERG current change (%, negative = inhibition) at 10uM [%]
CCOc1ccccc1N(C(=O)c1ccccc1Cl)C1=NC(C)(C)CS1	-2.51
O=C(Cc1ccccc1)N1CCN(C(=O)c2cccs2)CC1	6.2
Cc1ccc(Cn2c(=N)c(C(=O)NCc3ccco3)cc3c(=O)n4ccccc4nc32)cc1	-79.8
O=C(CN1CCCCC1)NCC(=O)Nc1ccc(Br)cc1C(=O)c1ccccc1	-79.1
N=c1c(S(=O)(=O)c2ccc(Br)cc2)cc2c(=O)n3ccccc3nc2n1Cc1ccccc1	27
CC1=C(C(=O)NC(C)c2ccccc2)C2(CCC(C)CC2)OC1=O (centres unmarked)	-4.71
CC(NCc1ccc(S(N)(=O)=O)cc1)C(=O)Nc1ccc([N+](=O)[O-])cc1Cl (centres unmarked)	-50.5
Cc1ccc(NC(=O)C2CCCN2S(=O)(=O)c2ccc(-c3ccc(=O)[nH]n3)s2)c(C)c1 (centres unmarked)	-15.4
COc1ccc(S(=O)(=O)N2CCCOC2CNC(=O)C(=O)NCCCn2ccnc2)cc1 (centres unmarked)	-3.17
Cc1cc(=O)oc(C)c1C(=O)OCC(=O)c1ccccc1	-5.02
Cc1cccc(N2CCN(C(=O)Cn3cccc3C(=O)c3ccccc3)CC2)c1C	-17.2
O=C(NNC(=O)c1cccs1)c1ccc(Cl)c([N+](=O)[O-])c1	-6.26
CCCCNS(=O)(=O)c1ccc2nc(-c3cccnc3)cc(C(=O)NCC(OC)OC)c2c1	-2.03
O=C(COC(=O)C1CCN(S(=O)(=O)c2cccs2)CC1)c1ccccc1	20.6
NC(=O)c1ccccc1NC(=O)CN1CCCCCC1	11.1
Cc1ccc(CNC(=O)Cn2cccc2C(=O)c2ccccc2)cc1	1.89
CN(C)c1ccc(/C=C/c2cc[n+](C)cc2)cc1.[I-]	2.73
CC1(C)CC(=O)CC(C2(O)C(=O)N(Cc3ccccc3)c3ccccc32)O1 (centres unmarked)	7.55
COc1ccc(-c2nnc(SCC(N)=O)n2N)cc1	6.29
COCCNC(=O)[C@@]1(Cc2ccccc2)C=C[C@@H](C)N1C(C)=O	11.5
COc1cccc(C(=O)C2CCCN(C/C=C/c3ccccc3OC)C2)c1 (centres unmarked)	-68.4
O=C(c1cccc(C(F)(F)F)c1)C1CCCN(Cc2ncc[nH]2)C1 (centres unmarked)	0.0209

Structure (SMILES)	hERG current change (%, negative = inhibition) at 10uM [%]
O=C(NCCCN1CCOCC1)c1ccc(CS(=O)(=O)c2ccc(Br)cc2)o1	-6.32
COc1ccccc1CNC(=O)Cn1cc([N+](=O)[O-])ccc1=O	15.2
CCn1ccnc1CN(C)Cc1cn(-c2cc(C)ccc2C)nc1-c1ccccc1	-51.7
CC1(OC(=O)CCc2ccccc2)C(=O)C=C2C=C(c3ccc(C#N)cc3)N(CCN3CCOCC3)C=C2C1=O (centres unmarked)	-49.9
COc1cc(OC)cc(-c2cc3nc(C)c(CCC(=O)NC(C)CCc4ccco4)c(C)n3n2)c1 (centres unmarked)	-58.4
COc1ccccc1COCC(O)CN(Cc1ccco1)Cc1ccccc1O (centres unmarked)	-27
CCCCn1c(SCC(=O)NCc2ccco2)nc2cc(S(N)(=O)=O)ccc21	-7.32
CCOc1cc(C(=O)N2CCC(CC3CC(c4ccc(Cl)cc4)=NO3)(C(=O)NCC3CCCCC3)CC2)cc(OCC)c1OCC (centres unmarked)	1.25
C=CCn1cc(C(=O)NCCCOC)c(=O)c2cc(S(=O)(=O)N(CC)CC)ccc21	-30.5
CCOCCCN1CN(Cc2ccco2)CNC1=S	7.86
O=C(c1ccc(Cl)cc1)N1N=C(c2ccccn2)CC1(O)C(F)(F)F (centres unmarked)	-13.6
CCOC(=O)N1CCN(C(=O)C2CCCN(S(=O)(=O)c3cc(C)ccc3OC)C2)CC1 (centres unmarked)	-5.57
COc1ccc(NC(=O)Cn2nnc3ccccc32)c([N+](=O)[O-])c1	9.14
Cl.O=C(CNC1CCN(Cc2ccccc2)CC1)Nc1ccc(S(=O)(=O)N2CCCCC2)cc1	-69.7
CC(C)(C)NS(=O)(=O)c1ccc(NC(=O)Cc2ccccc2[N+](=O)[O-])cc1	1.66
CN(Cc1ccco1)S(=O)(=O)c1ccc(CN2C(=O)c3cccnc3C2=O)s1	-63.4
Cc1nc2ccc([N+](=O)[O-])cc2c(=O)n1Cc1ccc([N+](=O)[O-])cc1	-76.8
CCOC(=O)CN1CC23C=CC(O2)C(C(=O)Nc2cc(OC)ccc2OC)C3C1=O (centres unmarked)	-3.04
O=C(NCCc1ccccc1)C(=O)Nc1ccc([N+](=O)[O-])cc1	-2.37
COc1ccc2nc(Nc3nc4cc5c(cc4s3)OCO5)sc2c1	6.67
